Several values for one entry are separate records, joined by “and”; a condition that tells them apart may be missing. Identical values can stand only once. Records with an inconclusive call do not appear. Activity calls are given as the source filed them. The call rests on the fitted dose curve; in most records, active means well fitted cell-killing curve with a large enough effect; inconclusive means small, poorly fitted or top-dose-only effect, or effect the other way; inactive means no such curve, though single readings can be large or run the other way.
assay: Viability qHTS for spleen associated tyrosine kinase inhibitor (SYKi) drug resistant MV4-11 cells (AID 1963824); details: SYKi-resistant MV4-11 viability, CellTiter-Glo, 72 h; series mostly up to 45 µM; further: nearly all actives have a fitted effect of over 35% in size
Source text: Department of Medicine, Hematology/Oncology
University Hospital Frankfurt, Germany.
Trials have shown promising clinical activity of the selective SYK inhibitor entospletinib in patients with high expressing HOXA9/MEIS1 acute leukemias. As the development of resistance mechanisms is a common problem in the use of targeted drugs, we performed a chemical library screen to identify drug sensitivities in SYK inhibitor resistant AML cells. […] Glucocorticoids are potent immunosuppressants which work in part by inhibiting the transcription of cytokine genes.
Described herein is a viability screen to look for activity in the SYK inhibitor drug resistant cell line against four NCATS compound libraries (MIPE 5.0, NPC, NPACT, and Kinase) totaling 11372 compounds. Active hits were reacquired for confirmation and further secondary assay testing.
SEQUENCE No. (e.g., 1, 2, 3, etc.); […] (e.g., Cells, Incubation, Reagent, etc.); VALUE; DESCRIPTION.
1; Media; 2uL; white, solid-bottom Corning assay plate.
2; Compounds; 23nL; Echo acoustic dispenser.
3; Cell; 5uL; 500 cells per well.
4: Incubation; 72hr; 37 C, 5% CO2, 95% humidity.
5; Reagent; 3uL; CellTiter-Glo reagent (Promega).
6; Incubation; 10min; room temperature.
7; Detection; Luminescence; ViewLux plate reader (PerkinElmer).
NOTES (numbers refer to Sequence numbers above
1. Quantitative high-throughput screening (qHTS) of small molecule compounds was conducted on drug resistant SYKi MV4-11 cell line.
2. Twenty-three nanoliter of small molecule compounds were added to each assay plates using the Echo acoustic dispenser (Beckman Coulter).
3. Cells were seeded into the assay plates at a final density of 500 cells in 5uL of media per well using the Multidrop Combi dispenser.
4. Plates were covered with stainless steel gasketed lids and incubated for 72 hours at standard cell culture conditions.
5. Viability was assessed by adding 3uL of CellTiter-Glo detection reagent (Promega).
6. Plates were covered with gasket lids and incubated for 10 minutes at room temperature.
7. Luminescence was measured on a ViewLux plate reader (PerkinElmer).
Potency means the concentration at half of the fitted maximal effect.

SMILES	Potency
Cc1ccc2c(n1)Oc1ccc(C(C)C(=O)OCC(=O)N(C)C)cc1C2 (stereo not given)	inactive
NC(CO)C(=O)NNCc1ccc(O)c(O)c1O (stereo not given)	23.5 µM (active)
CCNC(=O)N1CCN(CCCC(c2ccc(F)cc2)c2ccc(F)cc2)CC1	18.8 µM (active)
CC(C)(C)C(O)/C=C/c1ccc2c(c1)OCO2 (stereo not given)	inactive
Cn1ncc(Cl)c1-c1cc(C(=O)N[C@H](CN)Cc2ccc(F)c(F)c2)sc1Cl	11.6 µM (active) and 4.68 µM (active)
CCN1CCc2nc(N)oc2CC1	inactive
CC(C)OP(=O)(CP(=O)(OC(C)C)OC(C)C)OC(C)C	inactive
C=CC(=O)N[C@H]1CN(c2nc(Nc3cn(C)nc3OC)c3ncn(C)c3n2)C[C@@H]1F	18.6 µM (active)
Nc1nc2c(c(=O)[nH]1)C[C@@H](CCc1ccc(C(=O)N[C@@H](CCC(=O)O)C(=O)O)cc1)CN2	0.0092 µM (active)
CC(=O)O[C@H]1CC(C)(C)CC2[C@@]13[C@H](O)C[C@]1(C)[C@@]2(CCC2[C@@]4(C)CC[C@H](O[C@@H]5OC[C@H](O[C@@H]6O[C@H](CO)[C@@H](O)[C@H](O)[C@H]6O[C@@H]6OC[C@@H](O)[C@H](O)[C@H]6O)[C@H](O)[C@H]5O[C@@H]5O[C@H](CO)[C@@H](O)[C@H](O)[C@H]5O)C(C)(C)C4CC[C@]21C)O[C@@H]3O (stereo not given in full)	0.778 µM (active)
O=C(NCc1ccccn1)Nc1nnc(-c2ccco2)o1	inactive
COc1cccc2c1C(=O)c1c(O)c3c(c(O)c1C2=O)C[C@@](O)(C(C)=O)C[C@@H]3O[C@H]1C[C@H](N)[C@H](O)[C@H](C)O1	42.2 nM (active) and 18.6 nM (active)
C[C@]1(O)CC[C@@H]2C(C(=O)O)=CO[C@@H](O[C@@H]3O[C@H](CO)[C@@H](O)[C@H](O)[C@H]3O)[C@@H]21	inactive
CCN1CCC[C@H]1CNC(=O)c1cc(S(N)(=O)=O)ccc1OC	inactive
O=C(COCC(=O)N1CCN(C(c2ccccc2)c2ccccc2)CC1)Nc1ccc(Cl)cc1C(=O)O	inactive
Nc1cc(C(F)(F)F)c(-c2cc(N3CCOCC3)nc(N3CCOCC3)n2)cn1	1.46 µM (active) and 2.09 µM (active)
CCc1nc(-c2cccc(C)c2)c(-c2ccnc(NC(=O)c3ccccc3)c2)s1	20.6 µM (active)
C/C=C/C=C/C=C/C(=O)O[C@@H]1[C@@H](OC)C2=C(C(=O)N(C(CCC(=O)O)C(=O)O)C2)[C@@]2(C)CCCC(C)(C)[C@H]12 (stereo not given in full)	inactive
O=C(c1ccc2nccnc2c1)N1CCCCC1	inactive
CC1(c2nc3c(C(N)=O)cccc3[nH]2)CCCN1 (stereo not given)	inactive

SMILES	Potency
C=C1CCC2C(C)(C(=O)O)CCCC2(C)C1CC/C(=C\CO)CO (stereo not given)	inactive
Cc1ccccc1-n1nc(-c2c(-c3ccc(F)cc3)nn3c2NC[C@@H](CO)C3)ccc1=O	2.91 µM (active)
O=C(NOC[C@H](O)CO)c1ccc(F)c(F)c1Nc1ccc(I)cc1F	0.164 µM (active)
Cc1ccc(C2(COC(=O)C(C)C)CO2)c(OC(=O)C(C)C)c1 (stereo not given)	2.02 µM (active)
CC[C@@H]1C(=O)N(C)c2cnc(Nc3ccc(C(=O)NC4CCC(N5CCN(CC6CC6)CC5)CC4)cc3OC)nc2N1C(C)C (stereo not given in full)	23.1 nM (active) and 9.2 nM (active) and 16.6 nM (active)
O=C(NCC(O)CO)c1ccncc1Nc1ccc(I)cc1F (stereo not given)	0.164 µM (active)
Cc1cc(Nc2ncc(Cl)c(Nc3ccccc3S(=O)(=O)C(C)C)n2)c(OC(C)C)cc1C1CCNCC1	2.31 µM (active) and 2.35 µM (active)
C[C@]12CC[C@@H]3c4ccc(O)cc4C[C@@H](CCCCCCCCCS(=O)CCCC(F)(F)C(F)(F)F)[C@H]3[C@H]1CC[C@H]2O (stereo not given in full)	4.68 µM (active)
COc1ccc(C(=O)N(CCC(C)C)Cc2nc(C)c(C)n2Cc2ccccc2C)c(OC)c1	20.6 µM (active)
COc1cc([C@@H]2Oc3c(OC)cc(CCCO)cc3[C@@H]2CO[C@@H]2O[C@H](CO)[C@@H](O)[C@H](O)[C@H]2O)ccc1O	inactive
O=C(Nc1ccc(OC(F)(F)F)cc1)c1sccc1NCc1ccnc2ccccc12	4.68 µM (active) and 5.8 µM (active)
O=C(Oc1cccc2cccnc12)c1ccccc1	inactive
O=C(Nc1ccccc1)c1ccc(Nc2nnc(-c3ccc(O)cc3)c3ccccc23)cc1	23.1 µM (active)
COC(=O)C1=CO[C@@H](O[C@@H]2O[C@H](CO)[C@@H](O)[C@H](O)[C@H]2O)[C@H]2[C@@H]1CC(OC)O[C@@H]2C (stereo not given in full)	inactive
COC(=O)CCC(=O)OC[C@]1(C)CCC[C@@]2(C)C3CC[C@]4(C)C=CC3(CCC12)C4 (stereo not given in full)	inactive
NC(=O)NCCCC(NC(=O)Cc1ccccc1)C(=O)O (stereo not given)	inactive
CCC(c1ccc(O)cc1)C(CC)c1ccc(O)cc1 (stereo not given)	26.3 µM (active)
Cc1c(-c2cnccn2)ssc1=S	4.68 µM (active)
C=C1C(=O)O[C@H]2C3=C(C)CCC[C@]3(C)C(=O)C[C@@H]12	0.92 µM (active)
NC1CCN(c2cccc(Cl)n2)CC1	inactive
